Drawing on the antibiotic and cytotoxicity screens of Wong et al. (2023), this text covers cytotoxicity call for 67 molecules.

Structures are written as SMILES. About 3,300 (8.5%) of roughly 39,000 compounds were called active. Many of the other results were omitted from the sample, so actives are more common in it than they were.

This assay concerns HepG2. The assay is described as follows: cytotoxicity call (relative viability < 0.9). The following applies: 10 µM.
As for `C[C@H]1CN([C@@H](C)CO)C(=O)Cc2cc(NS(=O)(=O)c3ccc(F)cc3)ccc2O[C@@H]1CN(C)S(=O)(=O)c1ccccc1`, the cytotoxicity call was “inactive”.
`CC1=C(/C=C/C(C)=C/C=C/C(C)=C/C=C/C=C(C)/C=C/C=C(C)/C=C/C2=C(C)C(=O)[C@@H](O)CC2(C)C)C(C)(C)C[C@H](O)C1=O`: the cytotoxicity call is “inactive”.
The same measure for `C[C@H]1CCCCO[C@H](CN(C)S(=O)(=O)c2ccc(F)cc2)[C@@H](C)CN([C@@H](C)CO)C(=O)c2cc(NC(=O)c3ccccc3)ccc2O1`: “active”; for `C[C@H]1CN([C@@H](C)CO)C(=O)c2cc(NS(=O)(=O)c3ccc(Cl)cc3)ccc2O[C@@H]1CN(C)Cc1ccc(Oc2ccccc2)cc1`: “active”; for `C[C@@H]1CN([C@H](C)CO)C(=O)c2cc(NC(=O)Nc3ccc(C(F)(F)F)cc3)ccc2O[C@H]1CN(C)C(=O)Nc1ccc2c(c1)OCO2`: “inactive”.
The same measure for `C[C@H]1CN([C@@H](C)CO)C(=O)Cc2cc(NC(=O)Nc3ccc4c(c3)OCO4)ccc2O[C@@H]1CN(C)Cc1ccc(C(=O)Nc2ccccc2N)cc1`: “inactive”.
With `CCS(=O)(=O)NCC[C@H]1CC[C@H](NS(=O)(=O)c2cccc(F)c2)[C@@H](CO)O1` the entry was “inactive”; with `C[C@H](CO)N1C[C@H](C)[C@@H](CN(C)C(=O)Nc2cccc3ccccc23)Oc2c(NC(=O)CCCCCC(=O)Nc3ccccc3N)cccc2C1=O`, “inactive”; with `CCCC(=O)Nc1ccc2c(c1)C(=O)N(C)C[C@H](OC)[C@H](C)CN(Cc1ccc(-c3ccccn3)cc1)[C@@H](C)CO2`, “inactive”.
Turning to `C[C@@H]1CCCCO[C@@H](CN(C)Cc2ccc(C(=O)Nc3ccccc3N)cc2)[C@@H](C)CN([C@H](C)CO)C(=O)c2cc(NC(=O)CCC(F)(F)F)ccc2O1`, the cytotoxicity call is “inactive”.
With `O=C(O[C@@H]1O[C@@H]2COC(=O)c3cc(O)c(O)c(O)c3-c3c(cc(O)c(O)c3O)C(=O)O[C@H]2[C@H](OC(=O)c2cc(O)c(O)c(O)c2)[C@H]1OC(=O)c1cc(O)c(O)c(O)c1)c1cc(O)c(O)c(O)c1` the entry was “active”.
Regarding `C[C@H]1CN([C@@H](C)CO)C(=O)c2cc(/C=C/c3ccccc3)cnc2O[C@@H]1CN(C)C(=O)c1cnccn1`, the cytotoxicity call is “inactive”.
The same measure for `CC(C)Oc1cccc(CC(=O)N2CCC[C@](CC[N+]34CCC(c5ccccc5)(CC3)CC4)(c3ccc(Cl)c(Cl)c3)C2)c1`: “inactive”; for `C[C@@H]1CN([C@@H](C)CO)C(=O)Cc2cc(NC(=O)Nc3cccc4ccccc34)ccc2O[C@H]1CN(C)Cc1ccccc1`: “inactive”; for `Cc1cccc(/C=C2\CS/C(=C\c3cccc(C)c3)C2=O)c1`: “inactive”.
On to `C[C@@H]1CN([C@H](C)CO)C(=O)c2cccc(NC(=O)c3ccncc3)c2O[C@@H]1CN(C)Cc1ccc2c(c1)OCO2`, for which the cytotoxicity call is “inactive”.
With `C[C@@H]1CCCCO[C@H](CN(C)C(=O)CCCN(C)C)[C@H](C)CN([C@@H](C)CO)C(=O)c2cc(NC(=O)Nc3ccc(C(F)(F)F)cc3)ccc2O1` the entry was “inactive”; with `COc1cccc(C#Cc2ccc3c(c2)O[C@@H](CN(C)C(C)=O)[C@@H](C)CN([C@@H](C)CO)S3(=O)=O)c1`, “active”; with `C=CC(C1=CC(=O)C(OC)=CC1=O)c1ccc(OC)cc1` (centres undefined), “active”.
With `C[C@H](CO)N1C[C@H](C)[C@@H](CN(C)Cc2ccc(Cl)c(Cl)c2)OCCCC[C@H](C)Oc2ccc(N(C)C)cc2C1=O` the entry was “inactive”.
The same measure for `CCS(=O)(=O)Nc1ccc2c(c1)C(=O)N(C)[C@H]1CC[C@@H](CC(=O)NCCOC)O[C@H]1CO2`: “inactive”.
For `CCS(=O)(=O)N1CC[C@]2(CC1)CN([C@@H](CO)c1[nH]c3cc(ccc3c12)OC)C(=O)c1ccc(cc1)F`, the cytotoxicity call is “inactive”.
With `CC(=O)N[C@@H]1[C@@H](OCCOc2ccc(Cl)cc2C)O[C@H](CO)[C@H](O)[C@@H]1O` the entry was “inactive”; with `C[C@H](CO)N1C[C@H](C)[C@@H](CN(C)S(=O)(=O)c2cccs2)OCCCC[C@H](C)Oc2ccc(NS(=O)(=O)c3ccc(Cl)cc3)cc2C1=O`, “active”.
With `C[C@@H]1CCCCO[C@@H](CN(C)Cc2ccc(C(F)(F)F)cc2)[C@@H](C)CN([C@@H](C)CO)C(=O)c2cc(NS(=O)(=O)c3cn(C)cn3)ccc2O1` the entry was “inactive”; with `C[C@H](CO)N1C[C@H](C)[C@H](CN(C)C(=O)C2CCCCC2)OCCCC[C@H](C)Oc2ccc(NC(=O)Nc3ccc(F)cc3)cc2C1=O`, “inactive”.
The same measure for `CCCN(C)C[C@@H]1OCCCC[C@@H](C)Oc2ccc(NC(=O)NC3CCCCC3)cc2C(=O)N([C@H](C)CO)C[C@@H]1C`: “active”; for `C[C@H](CO)N1C[C@H](C)[C@H](CN(C)C(=O)NC2CCCCC2)OCCCC[C@H](C)Oc2ccc(NS(=O)(=O)c3ccccc3)cc2C1=O`: “active”.
With `CNC(=O)C[C@@H]1CC[C@H]2[C@@H](COC[C@H](O)CN2C(=O)c2ccc3c(c2)OCO3)O1`, the cytotoxicity call was “inactive”.
With `C[C@H]1CN([C@@H](C)CO)C(=O)c2cc(NC(=O)Nc3ccc4c(c3)OCO4)ccc2O[C@H]1CN(C)S(C)(=O)=O` the entry was “inactive”.
Take `C[C@@H]1CN([C@@H](C)CO)C(=O)Cc2cc(NC(=O)c3ccncc3)ccc2O[C@@H]1CN(C)Cc1ccc2c(c1)OCO2`: the cytotoxicity call was “inactive”.
In the case of `CC(C)C[C@@H]1NC(=O)[C@@H]2C[C@H](C(=O)NCCCCCNC(=O)CS)[C@H](c3ccc(O)cc3)N2C1=O`, the cytotoxicity call is “inactive”.
With `C[C@@H]1CN([C@@H](C)CO)C(=O)c2cc(NC(=O)C3CCCCC3)ccc2O[C@@H](C)CCCCO[C@@H]1CN(C)C(=O)Nc1cccc2ccccc12` the entry was “active”.
With `C[C@@H]1CN([C@H](C)CO)C(=O)c2cccc(NC(=O)Nc3ccc(C(F)(F)F)cc3)c2O[C@H]1CN(C)C(=O)Nc1ccc(C(F)(F)F)cc1` the entry was “inactive”; with `C[C@@H]1CN([C@H](C)CO)C(=O)c2cc(NC(=O)CCCCCC(=O)Nc3ccccc3N)ccc2O[C@H]1CN(C)Cc1ccc(-c2ccccc2)cc1`, “active”.
For `C[C@H](CO)N1C[C@H](C)[C@@H](CN(C)Cc2ccc(C(F)(F)F)cc2)Oc2c(NC(=O)Nc3ccc(F)cc3)cccc2C1=O`, the cytotoxicity call was “active”.
With `C[C@@H]1CCCCO[C@H](CN(C)Cc2ccc(C(=O)O)cc2)[C@H](C)CN([C@H](C)CO)C(=O)c2cc(NS(=O)(=O)c3cccs3)ccc2O1` the entry was “inactive”; with `Cc1noc(C)c1S(=O)(=O)Nc1ccc2c(c1)C(=O)N([C@H](C)CO)C[C@H](C)[C@@H](CN(C)Cc1ccc(Cl)c(Cl)c1)OCCCC[C@@H](C)O2`, “inactive”.
The same measure for `C[C@@H]1CCCCO[C@@H](CN(C)C(=O)CCCN(C)C)[C@@H](C)CN([C@H](C)CO)C(=O)c2cc(NS(C)(=O)=O)ccc2O1`: “inactive”.
With `NS(=O)(=O)c1ccc(NC(=O)[C@H]2CCCNC2=O)cc1` the entry was “inactive”.
Take `CO[C@@H]1CN(C)C(=O)c2ccc(NS(=O)(=O)c3cn(C)cn3)cc2OC[C@H](C)N(CCC(F)(F)F)C[C@@H]1C`: the cytotoxicity call was “inactive”.
With `O=C(C[C@@H]1CC[C@@H]2[C@H](COC[C@@H](O)CN2C(=O)c2ccc(F)cc2)O1)NCCCN1CCOCC1` the entry was “inactive”.
With `CN1C(=O)c2cc(NC(=O)C3CCOCC3)ccc2OC[C@@H]2O[C@H](CC(=O)NCCc3ccncc3)CC[C@@H]21` the entry was “inactive”; with `C[C@H](CO)N1C[C@H](C)[C@H](CN(C)C(=O)Nc2ccc(F)cc2)Oc2ccc(NS(=O)(=O)c3cn(C)cn3)cc2C1=O`, “inactive”; with `C[C@@H]1CCCCO[C@H](CN(C)Cc2ccc(C(=O)O)cc2)[C@H](C)CN([C@H](C)CO)C(=O)c2cc(NC(=O)Nc3cccc4ccccc34)ccc2O1`, “inactive”.
Turning to `C[C@@H]1CN([C@H](C)CO)C(=O)c2cc(NC(=O)Nc3ccccc3)ccc2O[C@@H]1CN(C)Cc1ccc(C(=O)Nc2ccccc2N)cc1`, the cytotoxicity call is “inactive”.
As for `COc1ccc([Si](C)(C)[C@@H]2[C@@H](CC(=O)N3Cc4ccccc4C[C@H]3CO)O[C@]3(C(=O)N(Cc4ccc(I)cc4)c4ccccc43)[C@H]2C)cc1`, the cytotoxicity call was “inactive”.
With `Cc1ccc(S(=O)(=O)N(C)C[C@@H]2OCCCC[C@H](C)Oc3ccc(NC(=O)Nc4ccc(F)cc4)cc3C(=O)N([C@@H](C)CO)C[C@H]2C)cc1`, the cytotoxicity call is “inactive”.
The same measure for `Cc1cc(C)c2nnc(SCC(=O)O)n2n1`: “inactive”.
The same measure for `CCCN(C)C[C@@H]1OCCCC[C@H](C)Oc2ccc(NC(=O)Nc3ccc(F)cc3)cc2C(=O)N([C@H](C)CO)C[C@@H]1C`: “inactive”.
The same measure for `C#CCN1C(=O)N(C(=O)c2ccccc2)[C@@H]2c3ccccc3O[C@@]1(COCc1ccc(OC)cc1)[C@@H]2CO[Si](C)(C)C(C)(C)C`: “inactive”.
`CCCN(C)C[C@@H]1OCCCC[C@@H](C)Oc2ccc(NC(=O)CCC(F)(F)F)cc2C(=O)N([C@H](C)CO)C[C@@H]1C`: the cytotoxicity call is “inactive”.
As for `Cc1ccc(S(=O)(=O)N(C)C[C@H]2Oc3c(NS(C)(=O)=O)cccc3C(=O)N([C@@H](C)CO)C[C@@H]2C)cc1`, the cytotoxicity call was “inactive”.
Turning to `COc1ccc(CN(C)C[C@@H]2OCCCC[C@@H](C)Oc3ccc(NC(=O)C4CCCCC4)cc3C(=O)N([C@H](C)CO)C[C@@H]2C)cc1`, the cytotoxicity call was “inactive”.
The same measure for `C[C@@H]1CN([C@H](C)CO)C(=O)c2cc(NC(=O)Nc3ccccc3)ccc2O[C@@H](C)CCCCO[C@H]1CN(C)Cc1ccccc1`: “active”; for `C[C@@H]1CCCCO[C@@H](CN(C)C(=O)Nc2ccc(C(F)(F)F)cc2)[C@H](C)CN([C@@H](C)CO)C(=O)c2cc(NS(=O)(=O)c3ccc(Cl)cc3)ccc2O1`: “inactive”.
With `C[C@H](CO)N1C[C@H](C)[C@H](CN(C)C(=O)Nc2ccc(C(C)(C)C)cc2)OCc2cnnn2CCCC1=O` the entry was “inactive”; with `Cc1noc(C)c1S(=O)(=O)Nc1ccc2c(c1)C(=O)N([C@@H](C)CO)C[C@@H](C)[C@@H](CN(C)C(=O)Nc1cccc3ccccc13)OCCCC[C@H](C)O2`, “inactive”; with `C[C@@H]1CN([C@@H](C)CO)C(=O)c2cc(NC(=O)C3CCCCC3)ccc2O[C@@H](C)CCCCO[C@@H]1CN(C)Cc1ccc(Cl)c(Cl)c1`, “inactive”.
The same measure for `CCCN(C)C[C@@H]1OCCCC[C@@H](C)Oc2ccc(NC(=O)Nc3ccc(F)cc3)cc2C(=O)N([C@H](C)CO)C[C@H]1C`: “inactive”; for `O=C(Nc1ccc(Cl)cc1)Nc1ccc(Cl)c(Cl)c1`: “active”.
`C[C@@H]1CN([C@@H](C)CO)S(=O)(=O)c2ccc(C#Cc3ccncc3)cc2O[C@H]1CN(C)C(=O)Nc1ccc2c(c1)OCO2`: the cytotoxicity call is “active”.
For `Cc1ccc(S(=O)(=O)Nc2ccc3c(c2)C(=O)N([C@@H](C)CO)C[C@H](C)[C@H](CN(C)Cc2ccncc2)OCCCC[C@H](C)O3)cc1`, the cytotoxicity call was “inactive”.
The same measure for `CCS(=O)(=O)N1C[C@]2(C1)CN([C@@H](CO)c1c2c2ccc(cc2n1C)OC)C(=O)c1ccc(cc1)F`: “inactive”; for `C[C@@H]1CCCCO[C@H](CN(C)Cc2ccc(Cl)c(Cl)c2)[C@H](C)CN([C@@H](C)CO)C(=O)c2cc(NC(=O)C3CCCCC3)ccc2O1`: “inactive”; for `O=C(NCc1ccncc1)C(=O)NC[C@H]1OCCN1S(=O)(=O)c1ccc(F)cc1`: “inactive”.
With `Cc1noc(C)c1S(=O)(=O)N(C)C[C@H]1Oc2ccc(NS(=O)(=O)c3ccc(Cl)cc3)cc2CC(=O)N([C@H](C)CO)C[C@H]1C` the entry was “inactive”.
